Screens from PubChem BioAssay.
Rows were chosen to be rich in hits. Some 21% of all compounds tested hit in one or more screens of this group.
Pf growth 48h: inhibits P. falciparum growth in the first generation, 48 h; P. falciparum luciferase growth in erythrocytes, 48 h; Potency, µM (highest dose often 28.7 µM), hits mostly inhibitors; 310,000 compounds, 5.9% hits; AID 504832
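Compounds are pin-transferred into medium, infected erythrocytes (2% hematocrit, 0.1% parasitemia final) are added, and plates sit one parasite generation at 37 C in 5% CO2. Detection reagent is then added and luminescence measured.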
NS1 inh: inhibitors of influenza NS1 protein function. Potency, µM (doses to about 46.1 µM). 270,000 compounds, 0.4% hits; calls by dose curve; note: actives are rising curves; nearly all actives have a fitted effect of over 50% in size
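S. cerevisiae expressing influenza A NS1, grown in glucose, washed, then diluted 1:100 into pH 6.0 -URA galactose medium with 23 nl compound. Growth recovery read as OD600; NS1-free strain serves as control.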
Cycloheximide cs: counter-screen for Shiga toxin inhibitors: cycloheximide protein synthesis inhibition | 300,000 compounds, 12% hits | cell reporter, cycloheximide protein synthesis inhibition counterscreen | max response, %; in the data active = max response mostly above about 13%, no sharp cut-off; inactive = mostly below about 14%; note: read at 38.3 µM for the half of the compounds with a filed dose
Shiga toxin inh: inhibitors of Shiga toxin in Vero cells; 290,000 compounds, 9.2% hits; inhibition, % at 38.7 µM; Vero cells, Shiga toxin protein synthesis inhibition reporter; in the data active = inhibition mostly above about 28%, no sharp cut-off; inactive = mostly below about 43%
Pf growth 96h: inhibits malaria parasite growth, 96 h. Potency, µM (top dose mostly 28.7 µM), most hits filed as inhibitors. P. falciparum luciferase reporter growth, 96 h. 320,000 compounds, 6.9% hits
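Two parasite generations (96 h, 37 C, 5% CO2) of compound exposure in infected erythrocytes (0.05% parasitemia, 2% hematocrit). Luciferase-reporter P. falciparum; decreased luminescence indicates inhibited growth, aimed at apicoplast-acting delayed death.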
Large screens that a line does not name were inactive. Unless noted, calls come from the whole dose curve; as a rule, active = well fitted inhibition curve with a large enough effect; inconclusive = small, poorly fitted or top-dose-only effect, or another doubt; inactive = no such curve, though single readings can be large or run the other way.

O=C(NNC(=S)Nc1ccc(Cl)cc1Cl)c1ccc(N2CCOCC2)c([N+](=O)[O-])c1	Pf growth 96h inconclusive
NC(=S)N/N=C/c1ccc(-c2ccccc2)o1	Pf growth 48h inconclusive, Cycloheximide cs 24, Shiga toxin inh 36 (no result: NS1 inh)
COc1cc(C(=O)Nc2ccc3ccccc3c2)cc(OC)c1OC	Pf growth 48h 5.2µM, Cycloheximide cs 14, Pf growth 96h 1.7µM
COc1ccc(NC(=O)CN2CCN(CC(=O)Nc3ccccc3Cl)CC2)cc1	Pf growth 96h inconclusive
O=C(NC(Cc1ccccc1)C(=O)O)/C(=C\c1ccc(F)cc1)NC(=O)c1ccco1 (stereo not given)	none
CC1(C)CC2CC(C)(CN2S(=O)(=O)c2ccc(F)cc2F)C1 (stereo not given)	Pf growth 48h inconclusive (no result: NS1 inh, Cycloheximide cs, Shiga toxin inh)
O=C1NN=C(c2ccccc2)CC1c1c[nH]c2ccccc12 (stereo not given)	Cycloheximide cs 24, Pf growth 96h inconclusive (no result: NS1 inh)
COCCN=c1scc(-c2ccc3c(c2)NC(=O)CO3)n1/N=C(\C)c1ccc(O)cc1	Pf growth 48h 10.4µM, Pf growth 96h inconclusive
Cc1cccc(C(=O)N2CCC(=O)N([C@H](COCc3cccc(Cl)c3)Cc3ccccc3)CC2)c1	none (no result: Pf growth 48h, NS1 inh, Pf growth 96h)
COc1cc(/C=N/NC(=O)c2ccc(CSc3nc4ccccc4[nH]3)cc2)ccc1O	Pf growth 48h inconclusive, Pf growth 96h inconclusive (no result: NS1 inh)
O=C(Nc1ccccc1)Nc1cccn(Cc2c(F)cccc2Cl)c1=O	Cycloheximide cs 60.2, Shiga toxin inh 95.0
CCc1nc(N=C(N)N)nc2ccccc12	Pf growth 48h 3.29µM (no result: NS1 inh)
O=C(Nc1ccccc1C(F)(F)F)c1ccc(CN2CCC(Cc3ccccc3)CC2)cc1	Pf growth 48h 13µM, Pf growth 96h 10µM
O=C(COC(=O)c1cc(=O)[nH]c2ccccc12)Nc1nc(-c2ccccc2)cs1	none
CC(C)(Cc1cc(CC(C)(C)C(=O)O)cc(C(C)(C)C)c1)C(=O)O	Pf growth 48h inconclusive, Pf growth 96h inconclusive
CCCCCCC(=O)O[C@H]1CC[C@H]2[C@@H]3CCC4CC(=O)C=C(C)[C@]4(C)[C@H]3CC[C@]12C (stereo not given in full)	Pf growth 48h 4.8µM, Pf growth 96h 6.7µM (no result: NS1 inh, Cycloheximide cs, Shiga toxin inh)
O=C(NC(=Nc1nc2ccccc2o1)NC(=O)c1ccccc1)c1ccccc1	none
COC(=O)C1(O)CC(CC(C)C)=NN1C(=O)c1ccccc1 (stereo not given)	Pf growth 96h 0.29µM
CN(C)c1ccnc(Nc2ccc(O)cc2)c1C#N	Pf growth 48h inconclusive, Pf growth 96h 10.4µM (no result: NS1 inh)
COc1ccc(O)c(-c2cc(-c3ccc(F)cc3)n[nH]2)c1	Pf growth 48h inconclusive, Cycloheximide cs 50.3, Shiga toxin inh 116.4
COc1ccc(OC)c(C2c3[nH]c4ccccc4c3C[C@H]3C(=O)N(CCCOC(C)C)CC(=O)N23)c1 (stereo not given in full)	Pf growth 48h 7.4µM, Pf growth 96h 12µM
CCN(CC)C(=O)Nc1ccc(OC[C@H](O)CNC(C)(C)C)c(C(C)=O)c1	none (no result: NS1 inh, Cycloheximide cs, Shiga toxin inh)
CCCNC(=O)C/C(C)=N/NC(=O)COc1ccc(C)cc1Br	none
CCOc1c2ccccc2nn1CCO	none (no result: NS1 inh, Cycloheximide cs, Shiga toxin inh)
O=[N+]([O-])/C=C/c1cc2ccccc2[nH]1	Pf growth 48h inconclusive, Pf growth 96h inconclusive
CCOc1cc(C#N)c(NC(=O)Cn2nnc3ccccc32)cc1OCC	Pf growth 96h 5.9µM
O=C(O)c1cccc(-c2noc(-c3ccccc3F)n2)c1	Pf growth 48h 0.3µM, Pf growth 96h inconclusive (no result: NS1 inh, Cycloheximide cs, Shiga toxin inh)
O=C(CCC(=O)NNC(=O)Nc1ccc(Cl)cc1)NCc1ccccc1	none
CN(C)C1=NCCN1CCc1cccc(F)c1	none
CC1(C)CC(=O)C2=C(C1)NC(Nc1nc3ccccc3o1)=NC21CCCCC1	Pf growth 48h inconclusive, Pf growth 96h 9.3µM
COC(=O)c1ccc2c(=O)n(CC3CCCO3)c(SCC(=O)Nc3ccccc3Cl)nc2c1 (stereo not given)	Pf growth 96h 10µM (no result: Pf growth 48h)
COc1ccccc1CCNC(=O)c1csc2c1CCCC2	Pf growth 48h inconclusive, Shiga toxin inh 38, Pf growth 96h inconclusive (no result: NS1 inh)
CC(=O)C1=C(C)NC(SCC(=O)c2ccc(Cl)c(Cl)c2)=C(C#N)C1c1ccco1 (stereo not given)	Pf growth 48h 1.17µM, NS1 inh inconclusive
CN(C)c1cccc2c1c(NC(=O)Nc1ccccc1)nn2C	Pf growth 48h inconclusive, Pf growth 96h 9.28µM
COc1ccc(S(=O)(=O)N2CCCCCC2)cc1C(=O)N(C)Cc1cccs1	Pf growth 96h inconclusive (no result: NS1 inh, Cycloheximide cs, Shiga toxin inh)
Cc1ccc(-c2cc3c(nn2)-c2ccccc2C3=O)cc1	Pf growth 48h 0.52µM, Cycloheximide cs 22, Shiga toxin inh 25, Pf growth 96h 0.37µM
CC1=C(C#N)C(=O)N(C2CCS(=O)(=O)C2)C(=O)/C1=C\c1ccc(C)o1 (stereo not given)	none
COc1ccc(C(=O)Nc2ccc(NC(C)=O)cc2)cc1S(=O)(=O)N(C)Cc1ccccc1	Pf growth 48h inconclusive, Pf growth 96h 4.7µM (no result: NS1 inh, Cycloheximide cs, Shiga toxin inh)
CCn1cc([N+](=O)[O-])c(C(=O)N2N=C(c3cccc4ccccc34)CC2c2ccccc2O)n1 (stereo not given)	Pf growth 48h 9.28µM, Pf growth 96h 13.1µM
CCOC(=O)/C=C1\NC(C)(C)Cc2cc(OC)c(OC)cc21	none
Cc1ccccc1-c1cc2c(nn1)-c1ccccc1C2=O	Pf growth 48h 4.1µM, Shiga toxin inh 83 (no result: Pf growth 96h)
